L3MBTL1 block – L3MBTL1 (human) inhibition; Q9Y468; AlphaScreen L3MBTL1–H3K9me1 peptide binding; Potency, µM (series often up to 57.1 µM), usual class: inhibitors; 0.66% of 230,000 active; further: nearly all actives have a fitted effect of over 60% in size
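AlphaScreen proximity signal between nickel-chelate acceptor and streptavidin donor beads (final 10 ug/mL) reports binding of 50 nM L3MBTL1 to 75 nM biotin-H3 K9me1 peptide; complex incubated with compounds 30 min at room temperature; cefsulodin titration as control.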
HP1b binding inh – HP1-beta chromodomain-methylated histone interaction inhibition; AlphaScreen HP1-beta / biotin-H3K9me3 peptide binding; Potency, µM (titrated, usually from 114 µM), hits mostly inhibitors; 0.56% of 390,000 active; further: nearly all actives have a fitted effect of over 70% in size
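Compound inhibition of the preformed complex between 50 nM HP1-beta and 50 nM biotinylated H3K9me3 peptide was read by AlphaScreen. Buffer was PBS pH 7.4 with 0.01% Tween-20. Incubations ran 30 min at room temperature, with 10 ug/mL donor/acceptor beads.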
PLK1 PBD block – inhibitors of human PLK1 polo-box domain binding; Potency, µM, usual class: inhibitors; Plk1 PBD binding of FITC phosphopeptide, fluorescence polarization; AID 720504; 2.8% of 360,000 active; P53350; further: series mostly up to about 57 µM; nearly all actives have a fitted effect of over 65% in size
JMJD2A Tudor inh – inhibitors of human JMJD2A Tudor domain; 4.4% of 390,000 active; AID 504339; AlphaScreen JMJD2A-Tudor / H3K4me3 peptide binding; Potency, µM (series often up to 114 µM), hits mostly inhibitors; further: nearly all actives have a fitted effect of over 50% in size
VDR inhibitor – blocks the human vitamin D receptor; P11473; 0.93% of 400,000 active; VDR-SRC2-3 peptide fluorescence polarization, 2 h; Potency, µM, actives largely listed as inhibitors
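Fluorescence polarization assay of small-molecule disruption of VDR binding to coregulator peptide SRC2-3. Compounds and controls pin-transferred, then read after 2 h incubation at ambient room temperature.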
BAZ2B inh – BAZ2B (human) inhibition; Q9UIF8; AlphaScreen BAZ2B-H3K14Ac peptide displacement; Potency, µM (series often up to 114 µM), hits mostly inhibitors; 4.4% of 360,000 active; AID 504333; further: nearly all actives have a fitted effect of over 60% in size
Target sequence (Q9UIF8 whole entry, looked up): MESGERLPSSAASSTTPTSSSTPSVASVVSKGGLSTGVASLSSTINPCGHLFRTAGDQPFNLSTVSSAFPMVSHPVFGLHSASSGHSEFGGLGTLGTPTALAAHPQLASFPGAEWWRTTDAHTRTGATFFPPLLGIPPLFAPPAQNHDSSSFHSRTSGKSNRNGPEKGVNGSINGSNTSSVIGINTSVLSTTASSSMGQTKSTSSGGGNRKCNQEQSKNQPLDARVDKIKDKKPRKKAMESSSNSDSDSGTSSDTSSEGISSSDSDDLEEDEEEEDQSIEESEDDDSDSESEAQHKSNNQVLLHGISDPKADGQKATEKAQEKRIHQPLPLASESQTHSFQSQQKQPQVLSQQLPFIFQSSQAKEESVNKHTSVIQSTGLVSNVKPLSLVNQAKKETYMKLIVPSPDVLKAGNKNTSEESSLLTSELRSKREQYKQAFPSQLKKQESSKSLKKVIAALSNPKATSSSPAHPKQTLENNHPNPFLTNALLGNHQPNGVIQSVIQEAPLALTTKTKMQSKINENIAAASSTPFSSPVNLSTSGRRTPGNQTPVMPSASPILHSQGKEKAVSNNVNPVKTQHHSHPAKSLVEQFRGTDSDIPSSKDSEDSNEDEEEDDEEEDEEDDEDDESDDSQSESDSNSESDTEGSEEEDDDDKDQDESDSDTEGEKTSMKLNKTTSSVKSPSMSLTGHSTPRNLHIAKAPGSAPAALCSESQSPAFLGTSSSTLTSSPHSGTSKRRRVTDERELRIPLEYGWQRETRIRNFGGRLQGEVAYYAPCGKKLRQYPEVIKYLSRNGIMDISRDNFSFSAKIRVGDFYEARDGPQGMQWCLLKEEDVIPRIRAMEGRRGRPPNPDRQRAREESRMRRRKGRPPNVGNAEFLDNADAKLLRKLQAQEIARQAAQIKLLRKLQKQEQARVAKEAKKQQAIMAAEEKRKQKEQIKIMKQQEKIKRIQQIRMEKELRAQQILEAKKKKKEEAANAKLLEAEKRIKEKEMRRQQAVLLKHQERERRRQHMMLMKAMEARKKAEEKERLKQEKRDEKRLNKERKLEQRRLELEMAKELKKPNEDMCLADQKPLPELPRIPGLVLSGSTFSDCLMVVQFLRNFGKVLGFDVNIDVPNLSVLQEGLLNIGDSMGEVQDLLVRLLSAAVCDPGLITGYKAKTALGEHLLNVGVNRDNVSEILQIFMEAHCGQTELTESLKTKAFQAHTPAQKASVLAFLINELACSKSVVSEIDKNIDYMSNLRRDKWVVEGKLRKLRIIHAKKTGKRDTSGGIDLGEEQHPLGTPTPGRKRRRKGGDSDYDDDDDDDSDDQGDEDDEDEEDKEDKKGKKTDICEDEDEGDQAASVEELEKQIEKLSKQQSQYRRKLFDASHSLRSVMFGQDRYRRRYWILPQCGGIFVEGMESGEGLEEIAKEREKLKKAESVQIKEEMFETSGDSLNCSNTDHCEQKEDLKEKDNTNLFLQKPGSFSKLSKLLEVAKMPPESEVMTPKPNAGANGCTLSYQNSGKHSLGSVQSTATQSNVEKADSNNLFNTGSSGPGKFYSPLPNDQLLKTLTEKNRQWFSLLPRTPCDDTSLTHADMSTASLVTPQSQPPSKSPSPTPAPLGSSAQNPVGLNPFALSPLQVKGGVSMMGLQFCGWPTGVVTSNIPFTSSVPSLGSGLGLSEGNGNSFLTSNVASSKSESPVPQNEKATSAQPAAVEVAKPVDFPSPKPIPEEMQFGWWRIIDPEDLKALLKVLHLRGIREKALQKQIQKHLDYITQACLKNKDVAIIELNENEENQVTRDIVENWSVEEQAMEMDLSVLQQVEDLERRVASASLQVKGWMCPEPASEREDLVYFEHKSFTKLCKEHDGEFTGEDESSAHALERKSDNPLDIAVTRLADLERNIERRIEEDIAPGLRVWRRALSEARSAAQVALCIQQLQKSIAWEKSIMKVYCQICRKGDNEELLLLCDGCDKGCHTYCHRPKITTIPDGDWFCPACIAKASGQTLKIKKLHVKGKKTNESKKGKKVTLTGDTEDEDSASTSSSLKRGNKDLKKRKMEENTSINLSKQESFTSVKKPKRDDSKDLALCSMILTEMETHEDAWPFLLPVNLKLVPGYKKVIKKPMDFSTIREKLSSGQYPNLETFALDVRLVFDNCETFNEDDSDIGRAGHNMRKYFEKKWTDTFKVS
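Protein-peptide AlphaScreen: BAZ2B 50 nM, b-H3K14Ac 50 nM, 1x PBS pH 7.4 + 0.01% Tween-20. Preincubation 30 min RT; cpd 30 min RT (top 110 uM); beads 20 min RT, light-protected.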
Hits are given with their value; – = inactive; ? = inconclusive; · = no result given; [ ] = dose if it differs, or a comment. Shown are actives, neighbours in structure and some others; about 6.9% of the full set was active somewhere. The call rests on the fitted dose curve; in most records, active means well fitted curve in the direction sought with a large enough effect; inconclusive means small, poorly fitted or top-dose-only effect, or another doubt; inactive means no such curve, though single readings can be large; an effect the other way counts as inactive or inconclusive.

SMILES | L3MBTL1 block | HP1b binding inh | PLK1 PBD block | JMJD2A Tudor inh | VDR inhibitor | BAZ2B inh
Cc1cc(/C=C2\C(=O)NC(=O)N(Cc3ccco3)C2=O)c(C)n1-c1ccc(O)cc1 | 39.8µM | ? | – | ? | – | ?
CN(C)c1ccccc1 | · | · | – | · | · | ·
Cc1cc(C=C2C(=O)NC(=O)NC2=O)c(C)n1-c1cccnc1 | · | – | ? | – | – | –
CCOC(=O)[C@]12Cc3cc(C)ccc3[C@H]1N(C1CCCCC1)C(=O)c1ccccc12 | · | · | 2.67µM | · | · | ·
CN1CC[C@@]2(c3cccc(O)c3)Cc3nc4ccccc4cc3C[C@H]2C1 | · | · | · | · | – | ·
CNC(C)C1CC[C@H](N)[C@@H](OC2C(N)C[C@H](N)[C@@H](OC3OC[C@](C)(O)C(NC)[C@H]3O)C2O)O1 (some centres not stated) | · | · | · | · | – | ·
CCOC(=O)c1c(C)[nH]c(C)c1S(=O)(=O)NCC(=O)N1CCN(c2cc(Cl)ccc2C)CC1 | · | – | · | ? | – | ?
CC(=O)OC1CCC23C(=O)OC45CCC(C6=CC(=O)OC6)C4(C)CCC2C5CCC3(O)C1 (configuration not stated) | · | · | · | · | – | ·
CN(C)c1c([N+](=O)[O-])cc(N2C(=O)C=CC2=O)cc1[N+](=O)[O-] | · | 14.1µM | 2.99µM | 8.91µM | 15.8µM | ·
CCC(C)(C)NC(=O)C(NS(=O)(=O)c1cccs1)c1ccccc1 (configuration not stated) | · | – | – | – | – | –
CC(C)n1cnc2c(C(=O)N[C@H]3CN4CCC3CC4)cc(Cl)cc21 | · | · | · | · | – | ·
CN1C(=O)C(=Cc2cn(CC(=O)N3CCCC3)c3ccccc23)C(=O)N(C)C1=O | · | – | 26.7µM | – | – | –
CC(N)C(=O)NC1C2C(=C(O)CC(O)C2O)C(=O)OC1(C)C(Cl)Cl (configuration not stated) | · | – | – | 25µM | – | ·
CN(C)C(=O)Oc1ccc(Cl)c2ccccc12 | · | – | – | – | – | –
Cc1cccc(-n2c(C)n[nH]c2=S)c1C | · | – | – | 45µM | – | –
CCC(C)C(=O)OC1C[C@@]2(C)C(c3ccoc3)OC(=O)CC23OC2(C)OC34C(OC(=O)C(C)C)[C@]3(O)C(OC(=O)C5(C)OC5C)[C@]5(C)CC3(O)[C@](C)(C5CC(=O)OC)C14O2 (some centres not stated) | · | · | · | · | – | ·
CCOC(=O)[C@]12Cc3cc(C)ccc3[C@H]1N(CCC(=O)OC)C(=O)c1ccccc12 | · | · | 8.44µM | · | · | ·
COc1ccc(NC2Oc3cc4c(cc3C(c3cc(OC)c(OC)c(OC)c3)C2C)OCO4)cc1 (configuration not stated) | · | ? | – | 56µM | – | ·
C=CCO[C@@H](Cn1ccnc1)c1ccc(Cl)cc1Cl | · | · | · | · | – | ·
Cc1cc(C)cc(N2C(=O)NC(=O)/C(=C/c3cccn3-c3ccc(Cl)cc3)C2=O)c1 | – | – | ? | – | – | –
O=C1CC(c2ccccc2)CC(O)=C1C=NCCN1CCN(C(=O)Cc2ccccc2)CC1 (configuration not stated) | · | – | – | – | – | –
COC(=O)[C@]1(C)N[C@H](CN(C)S(=O)(=O)c2ccc(-c3ccccc3)cc2)[C@@H]2C(=O)N(Cc3ccccc3)C(=O)[C@@H]21 | – | – | – | – | – | ·
CC(C)(C)OC(=O)N(CCc1ccccc1)Cc1ccc(OCc2cccc(NC(=O)c3ccccc3)c2)cc1 | · | – | ? | – | – | ·
C=CCN1C(=O)/C(=C\c2ccc(N3CCOCC3)o2)C(=O)NC1=S | – | – | – | – | – | –
Cc1ccc(C)c(CN2C(=O)c3ccccc3S(=O)(=O)c3ccc(C(=O)N4CCCCCC4)cc32)c1 | · | – | · | – | ? | ?
SMILES | L3MBTL1 block | HP1b binding inh | PLK1 PBD block | JMJD2A Tudor inh | VDR inhibitor | BAZ2B inh
O=C(O)CSCC(=O)N(Cc1ccccc1)c1nc(-c2ccccc2)c(-c2ccccc2)s1 | · | – | 30µM | 56µM | ? | 50µM
O=C(O)c1cn(Cc2ccccc2)nc1-c1ccccc1 | – | – | – | – | – | –
CCCn1cc(C(=O)O)cn1 | – | – | – | – | – | –
COc1ccc2c(c1)c(CCN1CCOCC1)c(C)n2C(=O)c1cccc(Cl)c1Cl | · | · | · | · | – | ·
CCNc1cc(N2CCN(C)CC2)ccc1[N+](=O)[O-] | ? | – | – | – | – | –
CCOC(=O)[C@]12Cc3cc(N(C)C)ccc3[C@H]1N(Cc1ccccc1)C(=O)c1ccccc12 | · | – | – | 15.8µM | – | ·
CN1CCN(Cc2ccc(Br)s2)CC1 | · | ? | – | 5.6µM | – | ?
CC1(C)C(=O)C=C[C@@]2(C)C1=C(O)C(=O)[C@@]1(C)C2CC[C@@]2(C)C(c3ccoc3)C[C@H]3O[C@@]321 (some centres not stated) | · | · | · | · | 7.9µM | ·
CCC(C)(C)O | · | · | · | · | – | ·
O=C(Nc1ccccc1F)Oc1cccc(OC(=O)Nc2ccccc2F)c1 | – | – | – | – | – | –
CCN1C[C@@]2(COC(=O)c3ccccc3N3C(=O)CC(C)C3=O)CC[C@H](OC)[C@]34C5C[C@@H]6[C@@H](OC)C[C@@](O)(C5[C@H]6OC)[C@@](O)(C13)[C@@H](OC)C24 (some centres not stated) | · | · | · | · | – | ·
CSCC[C@H](NC(=O)[C@@H](NC(=O)CNC(=O)[C@H](CC(=O)O)NC(=O)[C@H](CCSC)NC(=O)[C@@H](N)Cc1ccc(O)cc1)[C@@H](C)O)C(=O)N[C@@H](CO)C(=O)N[C@@H](CCC(N)=O)C(=O)N[C@H](C(=O)O)C(C)C | · | · | · | · | – | ·
COc1cccc(CCNCc2ccc(SC)cc2)c1 | – | ? | – | 25.1µM | – | 50.1µM
N#CC(C#N)=Cc1ccc(C=C(C#N)C#N)cc1 | – | – | – | – | ? | –
COc1ccccc1N1CCN(Cc2ccccc2)CC1 | –[2.29 µM] | ? | – | 20µM | – | 35µM
Cc1ccc(-n2c(C)cc(/C=C3/C(=O)NC(=O)N(Cc4ccco4)C3=O)c2C)cc1 | ? | – | ? | ? | – | 35.5µM
CCOC(=O)N1CCCN(/[N+]([O-])=N/Oc2ccc([N+](=O)[O-])cc2[N+](=O)[O-])CC1 | · | – | · | – | ? | ·
C[C@]12C=CC(=O)C=C1CC[C@@H]1C2=CC[C@]2(C)[C@@H](C(=O)CN3CCN(c4cc(N5CCCC5)nc(N5CCCC5)n4)CC3)CC[C@@H]12 | · | – | – | ? | 2.82µM | ·
Nc1nc(/C(=C/CC(=O)O)C(=O)NC2C(=O)N3C(C(=O)O)=CCSC23)cs1 (configuration not stated) | · | · | · | · | 50µM | ·
COc1ccc(Nc2c(-c3cc(Br)ccc3O)nc3ncccn23)cc1OC | · | ? | · | 20µM | – | 14µM
Cc1cc(N2C(=O)C3CCCN3C2c2ccccc2)no1 (configuration not stated) | – | – | – | 28.2µM | – | ?
C=CCN1C(=O)/C(=C/c2cc(C)n(-c3cccnc3)c2C)C(=O)NC1=S | – | – | 1.5µM | – | – | –
Cc1cccc(N2C(=O)NC(=O)/C(=C/c3ccc([N+](=O)[O-])o3)C2=O)c1 | 6.3µM | ? | 11µM | 20µM | ? | 22µM
COc1ccc(C(=O)CC2(CC(=O)c3ccc(OC)cc3)C(=O)N(C)C(=O)N(C)C2=O)cc1 | · | – | – | – | – | –
C[C@H]1CC[C@@]2(NC1)O[C@@H]1C[C@H]3[C@@H]4CC[C@@H]5C[C@@H](O)CC[C@@]5(C)[C@@H]4CC[C@]3(C)[C@@H]1[C@@H]2C | · | · | · | · | – | ·
COCC(=O)N1CCC2(CCCN(Cc3ccncc3)C2)CC1 | · | · | · | · | – | ·
CCCCCOc1c(OC)ccc2cc(C(=O)NCc3ccc4c(c3)OCO4)c(=O)[nH]c12 | · | · | · | · | – | ·
